Here are results for 27 molecules from PubChem BioAssay AID372 (MTDP, 2006).

Among all 100,000 compounds or so, about 770 (0.77%) were called active. Rule as the data show it: active = inhibition above about 50%; inactive = the rest. The sample as a whole holds a higher share of actives than the screen did.

The assay concerns the target Gag-Pol polyprotein (Human immunodeficiency virus type 1 group M subtype B (isolate HXB2)) (UniProt P04585). As to the kind of experiment: RNase H inhibition, HIV 1 Gag Pol polyprotein, FRET biochemical assay, screening (AID 372). The note with it: HIV-1 RT RNase H, FRET RNA/DNA substrate fluorescence; at 10 µM; active compounds read high.
For orientation: inhibition means the drop in the measured response relative to a control, in per cent. On to `COc1ccc(/C=N/NC(=S)Nc2cccc(C)c2)c2ccccc12`, for which the inhibition was 5% (inactive).
To `COC(=O)C1=C(C(=O)OC)SC2(S1)C(C(=O)OC)=C(C(=O)OC)SC1=C2c2ccccc2N(C)C1(C)C` belongs 11% (inactive); to `O=C(/C=C/c1ccc(-c2ccccc2[N+](=O)[O-])o1)Nc1ccc(-c2nc3ccccc3o2)cc1`, 45% (inactive).
To `Cc1cccc(C2=N/C(=C/c3ccc([N+](=O)[O-])cc3)C(=O)N2c2ccc(O)cc2)c1` belongs 44% (inactive); to `N#C/C(=C\c1ccc(OC(=O)c2ccc(Br)cc2)cc1)C(=O)Nc1cccc(Cl)c1`, 55% (active); to `NC(=O)N=Nc1c(O)[nH]c2ccc(I)cc12`, 5% (inactive).
To `COc1cccc(C(=O)Nc2ccc(O)c(-c3nc4cc(C)ccc4o3)c2)c1` belongs 5% (inactive).
On to `O=[N+]([O-])c1ccccc1S(=O)(=O)NCCSCc1ccc(Cl)cc1`, for which the inhibition was 50% (active).
As to `Cc1ccc(NC(=O)CN(c2ccc(Br)cc2)S(=O)(=O)c2ccccc2)cc1Cl`, the inhibition is 7% (inactive).
In the case of `COc1ccc(C)cc1NC(=O)C(=O)NCc1ccccc1` it was 59% (active).
In the case of `CCN(CC)c1ccc(-n2c(O)c(C3=c4ccccc4=NC3=O)sc2=S)cc1` it was 50% (active).
As for `O=C(O)CCC(=O)NNC(=O)c1ccncc1`, the inhibition is 10% (inactive).
To `COCCCNC(=O)COc1ccc(Cl)cc1C` belongs 10% (inactive); to `CCc1c(C#N)c(N)nc(SCC(=O)c2ccc(Cl)c(Cl)c2)c1C#N`, 14% (inactive); to `CCOC(=O)C1=C(C)N=c2s/c(=C\c3ccc(-c4cc(C)c(C)c([N+](=O)[O-])c4)o3)c(=O)n2C1c1ccc(Cl)cc1` (configuration not stated), 37% (inactive).
To `CCOc1ccc(-n2sc3c(c2=S)-c2cc(C)ccc2N(Cc2ccccc2)C3(C)C)cc1` belongs 32% (inactive); to `N=C1S/C(=C\c2ccc(N3CCOCC3)cc2)C(=O)N1c1ccc(Br)cc1`, 53% (active); to `COc1ccccc1NC(=O)c1ccc(-c2ccc([N+](=O)[O-])cc2OC)o1`, 30% (inactive).
`CCCCNCCOc1ccccc1OCC`: the inhibition was 12% (inactive).
In the case of `O=C(O)COc1ccc(N2C(=O)CCC2=O)cc1` it was 12% (inactive); in that of `COc1ccc(C(=O)NC(=S)Nc2ccc(Br)cn2)cc1OC`, 21% (inactive).
As for `COc1ccc(-c2csc(NC3OC(=O)c4c3ccc(OC)c4OC)n2)cc1` (configuration not stated), the inhibition is 20% (inactive).
In the case of `Cc1ccc2oc(-c3cccc(NC(=O)Cc4ccc(Cl)cc4)c3)nc2c1` it was 42% (inactive); in that of `Nc1nnc(SCC(=O)Nc2ccccc2-c2ccccc2)s1`, 0% (inactive).
In the case of `CS(=O)(=O)N(CC(=O)N1CCCC1)c1cccc(Cl)c1` it was 6% (inactive).
As for `Cc1ccc(-c2nc(N/N=C/c3ccccc3)c3ccccc3n2)cc1`, the inhibition was 10% (inactive).
To `O=[N+]([O-])c1ccc(N/N=C/c2cc(Br)c(O)c(Br)c2)cc1` belongs 24% (inactive).
